High-throughput results as filed in PubChem BioAssay.
EBV LMP1 NFkB: EBV LMP1-driven NF-kappaB luciferase reporter inhibitors, primary screen, cell-based, luminescence, single point; 350,000 tested, 0.69% active; inhibition, % at 12.5 µM; LMP1-induced NF-kappaB luciferase reporter cells; in the data active = inhibition above about 41%; inconclusive = no clear call, values can overlap the other calls;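 note: 0% = neutral control wells and 100% = reference inhibitor control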
TROY signal inh: inhibitors of TROY-driven NF-kB signaling, primary screen, Q293 LMP1-TROYcd cells, NF-kB luciferase, uHTS; inhibition, % at 10 µM; 360,000 tested, 0.98% active; Q293 LMP1-TROYcd NF-kB luciferase reporter, 4 h;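 active = compounds whose plate-normalised and pattern-corrected inhibition of the luciferase reporter signal at the single screening dose is 50% or more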
Shn3 3UTR inh: reduction of Shn3 3'UTR firefly luciferase signal, primary screen, Schnurri-3 inhibitor project, cell-based, Clone20 osteoblasts, set 2; Clone20 osteoblast Shn3 3'UTR firefly luciferase, 24 h; inhibition, % at 12.5 µM; 360,000 tested, 0.52% active; AID 588674, 2011;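 active = mean inhibition of at least 75% with every replicate also reaching 75%; inconclusive = mean inhibition at least 75% but some replicate below; inactive = mean inhibition below 75%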;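 note: 0% = median of neutral control wells and 100% = pilot-screen positive control compound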
TWEAK Fn14 block: inhibitors of TWEAK-Fn14 signaling, primary screen, luciferase reporter cells, uHTS. TWEAK-stimulated Fn14 reporter cells, luciferase luminescence, 8 h. inhibition, % at 10 µM. 360,000 tested, 2% active. AID 1159606, 2016; in the data active = inhibition above about 50%
MITF TRPM1 inh: inhibitors of MITF-dependent TRPM1 promoter reporter, primary screen, cell-based, SK-MEL-5, single point, luciferase | 330,000 tested, 0.83% active | inhibition, % at 12.5 µM | SK-MEL-5 TRPM1 promoter luciferase, 24 h;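 active = mean inhibition across replicates of 60% or more, whatever share of single replicates reaches that level; inconclusive = some that reach 60%, reason not given; inactive = mean inhibition across replicates below 60%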
Peg3 prom inh: Peg3 promoter-driven luciferase inhibitors, primary screen, cell-based, HeLa, luciferase luminescence | HeLa PEG-Prom luciferase reporter, overnight | inhibition, % at 20 µM | 360,000 tested, 1.7% active | AID 588405, 2011;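 active = inhibition of at least 50% at 20 µM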
Active calls of the source: *; u = inconclusive; x = not tested or not shown. Only some compounds are listed: those with a hit (about 4.1% of all), similar ones and a draw of the others.

SMILES	EBV LMP1 NFkB	TROY signal inh	Shn3 3UTR inh	TWEAK Fn14 block	MITF TRPM1 inh	Peg3 prom inh
CN(CC(=O)Nc1cccc(F)c1)CC(=O)N(C)CC(=O)Nc1ccccc1Br	73.0*	6.6	-21.0	-11.3	10.4	17.9
CCOC1=C2[C@@H](CN(S(=O)(=O)c3ccccc3C)[C@H]2c2ccc(Cl)cc2)[C@H]2C(=O)NC(=O)[C@H]2C1	x	13.8	-1.1	13.7	x	3.9
COc1ccc(-c2cn[nH]c2-c2ccc(OCc3ccccc3)cc2O)cc1	20.2	31.0	12.6	63.1*	-2.5	16.7
CC1CCCC(CC(N)=O)CC1 (centres undefined)	-3.0	-5.0	94.0*	1.3	1.4	-0.3
Cc1ccc(C(=O)NCc2ccc(F)cc2)cc1NC1=NC2CS(=O)(=O)CC2S1 (centres undefined)	-10.4	-9.7	-52.5	10.5	4.1	16.2
O=C(CSc1nnc(-c2ccccc2)n1Cc1ccccc1)NNC(=O)c1ccccc1O	-5.8	6.3	15.1	-4.5	-1.8	14.8
O=C(CN1CCCC1c1ccc2c(c1)OCCO2)NC(=O)Nc1ccccc1 (centres undefined)	-4.4	59.5*	-17.2	67.8*	-7.2	-28.9
CC(C)c1cc(C(=O)OCC(=O)N2CCN(C(=O)c3ccco3)CC2)c(O)c(C(C)C)c1	-3.4	-2.6	25.1	-2.8	44.2	14.2
O=C(CCNC(=O)c1ccc(Cl)cc1)Nc1ccccc1N1CCCC1	0.8	-5.8	-3.8	9.7	1.6	2.7
CCOC(CNC(=O)c1[nH]c(C(F)(F)F)nc1-c1ccccc1)OCC	x	12.3	-11.2	13.6	x	4.0
CC(=O)Nc1ccc2c(c1)Cc1c-2cc(Cl)c(NC(C)=O)c1Cl	3.0	-34.8	-10.8	-3.4	-18.6	-40.2
C[C@@H]1CN([C@H](C)CO)S(=O)(=O)c2ccc(Br)cc2O[C@@H]1CN(C)Cc1ccc(C(=O)O)cc1	-7.4	-1.2	4.4	-0.9	x	2.9
COc1ccc(CNCC(O)COc2ccc(C(C)(C)c3ccccc3)cc2)cc1 (centres undefined)	5.7	6.2	18.0	-26.8	-11.8	74.5*
C=CCN(CC=C)C(=O)c1ccc(OC2CCN(Cc3ccccn3)CC2)cc1	-3.1	-6.1	-7.3	-15.3	8.0	21.1
CN(c1cccc(NC(=O)Nc2cccc(Cl)c2)c1)S(C)(=O)=O	-3.1	5.5	-6.4	81.9*	-16.3	-209.6
O=C(NCCCc1ccccc1)C1CC(=O)N(c2ccc3c(c2)OCCO3)C1 (centres undefined)	8.4	26.2	13.3	71.0*	3.9	21.0
CC(=O)c1c(C)[nH]c(C(=O)NCc2ccccc2F)c1C	3.1	7.8	5.7	54.3*	-0.6	-1.7
COc1ccc(C=NNC(=S)Nc2ccc(F)cc2)cc1OC	19.3	77.8*	8.4	46.1	13.6	7.2
COc1ccccc1C(CC(=O)O)NS(=O)(=O)c1ccc2c(c1)N(C(C)=O)CC(C)O2 (centres undefined)	6.1	-13.2	-11.5	-1.9	-6.2	6.6
O=C(c1cn(-c2ccccc2)nc1-c1ccccc1)n1nnc2ccccc21	-3.1	0.8	35.1	12.0	13.3	30.4
CC1CCCN(CCCNC(=O)c2cc3c(Cl)nc4ccccc4c3s2)C1 (centres undefined)	-11.1	-48.8	13.1	-102.7	-6.3	91.9*
CC(=O)c1c(C)[nH]c(C(=O)Nc2cccc(C)n2)c1C	-11.2	-1.0	-55.3	52.7*	-65.5	-162.3
C/C(=N\NC(=O)c1ccccc1-n1cccc1)c1ccccn1	8.2	-10.7	93.0*	-93.1	x	38.7
COc1ccc2[nH]c(=O)c(CN(Cc3cccs3)S(=O)(=O)c3c(C)ccc4nsnc34)cc2c1	25.7	25.2	75.1	60.6*	8.2	59.4*
C/C=C/c1ccc2c(c1)O[C@H](CN(C)C(=O)NC1CCCC1)[C@H](C)CN([C@H](C)CO)S2(=O)=O	2.1	-8.4	2.1	-25.7	x	-3.7
SMILES	EBV LMP1 NFkB	TROY signal inh	Shn3 3UTR inh	TWEAK Fn14 block	MITF TRPM1 inh	Peg3 prom inh
CSc1nc2ccc(NS(=O)(=O)c3ccc4c(c3)OCCO4)cc2s1	15.2	12.7	26.1	18.4	2.5	7.0
O=C(N/N=C/c1cn(-c2ccccc2)nc1-c1cccs1)c1ccc(Cl)cc1	-4.1	-11.2	-11.3	54.6*	-24.8	-41.1
CCc1cccc(NC(=O)CSC2=NS(=O)(=O)c3ccccc32)c1	-40.1	3.8	-25.8	-9.6	54.5	68.2*
CC(C)CCOc1ccc(C2(C)NC(=O)NC2=O)cc1 (centres undefined)	-23.4	-9.9	-12.0	-15.8	4.2	4.2
Cc1ccc(Nc2nc(N)nc(CSc3nc4ccccc4s3)n2)cc1	-20.5	43.6	7.5	83.1*	-38.1	-37.1
O=C(NC1CCCC1)c1noc2c1CCCCC2	41.8*	-10.4	-60.1	-9.8	-33.7	-137.5
O=C(N/N=C/c1ccc([N+](=O)[O-])o1)c1cc(-c2cccc(Br)c2)nc2ccccc12	-17.3	-16.7	5.2	-22.1	59.2	-64.8
CCOC(=O)Cn1c(=O)c2c(nc3n2CCCCN3c2ccc(C)cc2)n(C)c1=O	2.0	8.2	26.7	17.8	5.2	17.3
COc1cccc(CC2(CO)CCCN(Cc3cn[nH]c3-c3cc(C)ccc3C)C2)c1 (centres undefined)	5.2	3.4	-3.8	-12.4	10.4	7.0
CCn1c(=O)n(CC(=O)Nc2ccc(F)cc2)c(=O)c2ccccc21	-13.8	-4.2	-3.1	0.7	10.9	24.6
Cc1c(N=Nc2c(-c3ccc([N+](=O)[O-])cc3)[nH]n(C(N)=S)c2=O)cccc1[N+](=O)[O-]	32.6	47.1	16.1	70.1*	62.0*	16.4
Cc1cc(C)c2nc3sc(C(=O)N4CCOCC4)c(N)c3cc2c1	50.8*	24.3	7.1	9.2	46.3	-155.3
COc1cc2c3nnc(-c4ccccc4)c-3cn(Cc3ccc(F)cc3)c2cc1OC	0.2	-6.3	25.8	-36.2	27.0	46.2
CCCC(C(=O)NC1CCCC1)N(CC1CCCO1)C(=O)CNS(=O)(=O)c1ccccc1 (centres undefined)	-3.7	23.2	8.7	21.2	9.1	-3.7
CCOc1ccc(C(=O)C(CCC(CN(C)C)C(=O)c2ccc(OCC)cc2)CN(C)C)cc1 (centres undefined)	66.9*	50.5*	98.2*	101.5*	102.7*	106.0*
O=C1/C(=C/c2cccnc2)CC/C1=C\c1cccnc1	-2.0	7.4	-15.8	15.3	2.3	1.9
CC1(C)CC(=O)C(C2C3=C(CC(C)(C)CC3=O)Oc3c(Br)cc(Br)cc32)=C(O)C1 (centres undefined)	3.7	45.8	-14.3	61.7*	1.3	39.1
CN(C)S(=O)(=O)c1ccc(NC(=O)CSc2ncnc3ccccc23)cc1	-4.4	-0.6	4.1	24.7	11.1	14.0
